The values that follow come from PubChem BioAssay.

Activity calls are given as the source filed them.

Experiment [1] can be described thus: compounds binding Alexa647 anti-His antibody – biochemical, small-molecule microarray, 635 nm fluorescence, artefact control for SMM control protein annotation, primary screen (AID 1128).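 Also: score merges feature fluorescence with signal-to-noise for each printed compound spot.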 To be noted: higher = more signal.
Experiment [2] relates to Human papillomavirus type 1a E7 protein (residues 1-88). The experiment is described as follows: HPV1a E7 small-molecule binders, primary screen, biochemical, small-molecule microarray, residues 1-88, 635 nm (AID 1129). The settings on record: small-molecule microarray binding, fluorescence 635 nm; higher = more signal.
Experiment [3] deals with Focal adhesion kinase 1 (Homo sapiens) (UniProt Q05397). The experiment is described as follows: PTK2 protein binding on printed compound slides – biochemical, small-molecule microarray, 635/667 nm fluorescence, BSA, DTT, primary screen (AID 1130).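 Also: composite of spot emission at 667 nm and signal to noise over triplicate slides.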 The settings on record: 635 nm fluorescence, higher = more signal.
Experiment [4] concerns Fibrinogen (Alexa647-labelled). Put plainly: Alexa647-fibrinogen binding to printed small molecules – biochemical, small-molecule microarray, 635/667 nm fluorescence, artefact control for SMM control-protein annotation, profiling panel (AID 1131).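 Also: z-score merges 667 nm fluorescence with per-spot signal-to-noise over triplicate slides.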 To be noted: fibrinogen-A647 binding fluorescence, higher = more signal.
Experiment [5] concerns the target Follistatin (Homo sapiens) (UniProt P19883). Put plainly: FST protein binding to printed compounds – biochemical, small-molecule microarray, 635/667 nm fluorescence, primary screen (AID 1132). To be noted: 635 nm fluorescence, higher = more signal.
Experiment [6] deals with Fibroblast growth factor 2 (Homo sapiens) (UniProt P09038). Put plainly: basic fibroblast growth factor binding to printed compounds – biochemical, small-molecule microarray, 635/667 nm fluorescence, primary screen (AID 1133). The settings on record: FGF2, fluorescence 635/667, higher = more signal.
Experiment [7] in a line: JC-1 mitochondrial potential readout, lung cancer cells – cell-based, A549, JC-1 fluorescence, basal, 24 h, 100 nL, profiling panel (AID 1138).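 Also: A549 lung adenocarcinoma cells under basal conditions with no added stimulus; test concentration not given here.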 To be noted: higher = more signal.
The subject of a further experiment is Lefty1. The experiment is described as follows: Lefty1 protein binding to printed compounds – biochemical, small-molecule microarray, 635/667 nm fluorescence, primary screen (AID 1139). To be noted: fluorescence 635/667, higher = more signal.
In experiment [8] the test system is wheat germ agglutinin (Triticum aestivum), Alexa647-labelled. Put plainly: Alexa647-WGA lectin binding to printed small molecules – biochemical, small-molecule microarray, 635/667 nm fluorescence, artefact control for SMM control-protein annotation, profiling panel (AID 1140).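 Also: score merges 667 nm feature emission with signal to noise over triplicate slides.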 The settings on record: WGA-A647 binding, 635 nm fluorescence, higher = more signal.
For experiment [9], the target named is Luciferin 4-monooxygenase (Photinus pyralis) (UniProt P08659). The experiment is described as follows: inhibition of purified Photinus pyralis luciferase – biochemical, luminescence, purified enzyme, 2006 set, primary screen (AID 1141).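 Also: cell-free assay with purified firefly luciferase at 100 ng per well in PBS; test concentration not given here.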 The settings on record: purified firefly luciferase, SteadyGlo luminescence, 30 min; higher = more signal, called active from +8 up or from −8 down.
Sequence of Luciferin 4-monooxygenase (Photinus pyralis) (P08659 whole entry, looked up): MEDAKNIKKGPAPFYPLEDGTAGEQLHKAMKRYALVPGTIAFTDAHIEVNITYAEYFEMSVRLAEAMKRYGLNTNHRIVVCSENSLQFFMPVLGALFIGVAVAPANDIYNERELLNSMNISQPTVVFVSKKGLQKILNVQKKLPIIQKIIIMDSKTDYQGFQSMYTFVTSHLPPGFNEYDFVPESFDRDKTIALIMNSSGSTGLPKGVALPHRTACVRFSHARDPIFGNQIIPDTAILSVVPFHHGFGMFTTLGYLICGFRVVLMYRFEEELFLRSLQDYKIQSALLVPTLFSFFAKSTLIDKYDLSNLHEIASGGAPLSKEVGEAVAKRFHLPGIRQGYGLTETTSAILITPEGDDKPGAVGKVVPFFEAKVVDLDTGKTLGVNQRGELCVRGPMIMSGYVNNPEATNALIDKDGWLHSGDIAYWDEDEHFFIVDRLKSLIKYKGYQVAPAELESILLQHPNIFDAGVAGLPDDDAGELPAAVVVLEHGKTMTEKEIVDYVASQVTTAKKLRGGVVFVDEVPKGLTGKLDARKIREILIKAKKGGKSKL

Sequence of Fibroblast growth factor 2 (Homo sapiens) (P09038 whole entry, looked up): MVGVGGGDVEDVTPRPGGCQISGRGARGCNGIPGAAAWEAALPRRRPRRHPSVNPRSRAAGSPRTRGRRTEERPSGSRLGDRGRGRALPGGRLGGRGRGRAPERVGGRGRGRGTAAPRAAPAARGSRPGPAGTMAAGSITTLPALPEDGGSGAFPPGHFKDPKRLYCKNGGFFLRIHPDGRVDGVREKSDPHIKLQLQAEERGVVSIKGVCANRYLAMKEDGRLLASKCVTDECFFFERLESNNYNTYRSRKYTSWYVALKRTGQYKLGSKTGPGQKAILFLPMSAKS
Sequence of Follistatin (Homo sapiens) (P19883 whole entry, looked up): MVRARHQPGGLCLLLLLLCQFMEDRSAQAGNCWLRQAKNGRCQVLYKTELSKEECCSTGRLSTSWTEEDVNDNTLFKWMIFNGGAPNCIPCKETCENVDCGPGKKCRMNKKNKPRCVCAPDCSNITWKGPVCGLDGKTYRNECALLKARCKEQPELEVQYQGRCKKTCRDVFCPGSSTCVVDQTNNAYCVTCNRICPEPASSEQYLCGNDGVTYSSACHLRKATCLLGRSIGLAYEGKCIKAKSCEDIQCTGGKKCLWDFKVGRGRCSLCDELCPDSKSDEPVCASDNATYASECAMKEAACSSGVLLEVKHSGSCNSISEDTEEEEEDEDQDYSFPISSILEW
Sequence of Focal adhesion kinase 1 (Homo sapiens) (Q05397 whole entry, looked up): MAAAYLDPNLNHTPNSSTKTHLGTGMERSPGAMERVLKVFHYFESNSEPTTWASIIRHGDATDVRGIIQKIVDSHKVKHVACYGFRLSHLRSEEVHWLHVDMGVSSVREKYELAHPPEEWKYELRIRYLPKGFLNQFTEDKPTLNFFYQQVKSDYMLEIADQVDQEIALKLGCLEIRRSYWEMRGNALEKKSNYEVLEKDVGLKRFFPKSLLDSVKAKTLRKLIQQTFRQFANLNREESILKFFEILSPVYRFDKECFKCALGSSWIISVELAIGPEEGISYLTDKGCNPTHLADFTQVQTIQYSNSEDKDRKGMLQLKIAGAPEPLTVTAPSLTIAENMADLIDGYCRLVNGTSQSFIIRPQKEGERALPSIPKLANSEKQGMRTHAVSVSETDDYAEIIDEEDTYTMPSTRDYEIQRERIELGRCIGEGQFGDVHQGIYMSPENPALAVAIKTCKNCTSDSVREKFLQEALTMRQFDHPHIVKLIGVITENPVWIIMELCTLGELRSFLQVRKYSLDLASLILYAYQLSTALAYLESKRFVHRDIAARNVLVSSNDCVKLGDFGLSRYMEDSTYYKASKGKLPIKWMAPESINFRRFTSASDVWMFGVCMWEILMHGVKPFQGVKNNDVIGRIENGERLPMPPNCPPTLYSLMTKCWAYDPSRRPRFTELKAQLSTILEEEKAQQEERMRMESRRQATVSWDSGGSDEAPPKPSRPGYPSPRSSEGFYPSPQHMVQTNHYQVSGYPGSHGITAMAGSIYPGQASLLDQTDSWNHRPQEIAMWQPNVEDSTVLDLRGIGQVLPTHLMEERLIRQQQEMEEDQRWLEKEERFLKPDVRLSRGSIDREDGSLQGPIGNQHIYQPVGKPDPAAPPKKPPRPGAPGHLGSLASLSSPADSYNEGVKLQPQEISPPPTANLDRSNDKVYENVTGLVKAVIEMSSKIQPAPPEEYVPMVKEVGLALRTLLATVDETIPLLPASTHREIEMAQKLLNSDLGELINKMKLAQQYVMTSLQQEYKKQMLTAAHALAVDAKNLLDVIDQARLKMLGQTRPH

As for `CCN1C(=O)[C@H]2[C@H]3[C@H](O)[C@H](O)CC(=NOCC=C(C)CCC=C(C)C)[C@@H]3CC[C@H]2C1=O`, the composite z-score was 0.521 in [1]; 0.344 in [2]; -0.0746 in experiment [3]; 0.493 in experiment [4]; 1.31 in [5]; 1.01 in [6]. The composite z-score in the experiment with Lefty1 is 1.23; in experiment [8] it was -0.207. Moreover, the z-score in [7] was -0.717; in [9], 0.146 (inactive).
Turning to `O=C1[C@H]2[C@H]3[C@H](O)[C@H](O)CC(=NOCc4ccccc4)[C@H]3CC[C@H]2C(=O)N1C1CCCCC1`, the composite z-score turned out to be 0.992 in experiment [1]; 0.944 in [2]; 0.041 in experiment [3]; 1 in experiment [4]; 0.28 in experiment [5]; 0.479 in experiment [6]. The composite z-score with Lefty1 came to 0.355; in experiment [8], 0.971. Further, the z-score in experiment [7] was 0.436; in [9], 0.18 (inactive).
For the compound `CC(C)CN1CCc2nc(-c3ccccc3)c3c(c2C1)CO[C@@H](C)C3`, the composite z-score was determined as 0.454 in experiment [1]; 1.16 in experiment [2]; 0.741 in [3]; 0.756 in experiment [4]; 0.785 in experiment [5]; 0.525 in experiment [6]. The composite z-score came out at 0.923 in the experiment on Lefty1 and 0.963 in experiment [8]. The values for the z-score in experiment [7] and in experiment [9] were 0.0232 and -0.628 (inactive), respectively.
In the case of `CC(C)(C)N1C(=O)[C@H]2[C@H]3[C@H](O)[C@H](O)CC(=NNC(=O)OCc4ccccc4)[C@@H]3CC[C@H]2C1=O`, the composite z-score in experiment [1] was 0.0938; in [2] it was 0.486; in experiment [3], 0.32; in experiment [4], 0.459; in experiment [5], 0.258; in experiment [6], 0.704. Further, the results for the composite z-score (in the experiment with Lefty1; in [8]) were 0.34 and 0.433, respectively. Further, the z-score was -0.202 in experiment [7] and -0.728 (inactive) in experiment [9].
Take `C#CCCCON=C1C[C@@H](O)[C@@H](O)[C@@H]2[C@@H]3C(=O)N([C@@H](C)c4ccccc4)C(=O)[C@@H]3CC[C@@H]12`: the composite z-score in experiment [1] was -0.559; in experiment [2] it was -0.82; in experiment [3] it was -0.0567; in [4] it was -0.181; in experiment [5], -0.326; in experiment [6] it was -0.141. Moreover, the composite z-score is -0.32 with Lefty1 and 0.0859 in [8]. Moreover, the values for the z-score in experiment [7] and in [9] were -0.683 and 0.993 (inactive), respectively.
On to `CC(C)[C@@H](OCc1ccccc1)[C@H](C)CON=C1[C@H]2CCn3c(=O)n(-c4ccccc4)c(=O)n3[C@H]2[C@H](O)[C@@H]2O[C@H]12`, for which the composite z-score in [1] is 2.57; in experiment [2], 0.246; in experiment [3], 0.0884; in experiment [4], -0.0016; in experiment [5] it was 0.759; in [6] it was 0.324. The composite z-score in the experiment with Lefty1 was 0.689; in experiment [8], 0.192. In addition, the z-score in [7] is -0.139; in [9], 0.0981 (inactive).
For the compound `CCOC(=O)NN=C1C[C@@H](O)[C@@H](O)[C@@H]2[C@@H]3C(=O)N(c4ccc(F)cc4F)C(=O)[C@@H]3CC[C@H]12`, the composite z-score was 0.142 in experiment [1]; 0.301 in [2]; -0.0292 in experiment [3]; 0.233 in experiment [4]; 0.515 in experiment [5]; 0.577 in [6]. Moreover, the composite z-score is 0.449 with Lefty1 and 0.161 in experiment [8]. Moreover, the z-score in [7] was -0.778; in experiment [9], 1.18 (inactive).
As for `COC(=O)CC=C[C@@H](C)[C@@H](C=NOC[C@@H](C)[C@H](OCc1ccccc1)C(C)C)NS(=O)(=O)c1ccc(C)cc1`, the composite z-score was 1.82 in [1]; -0.588 in experiment [2]; -0.424 in experiment [3]; -1.52 in [4]; 0.131 in experiment [5]; 0.0249 in experiment [6]. The composite z-score was 0.329 with Lefty1 and -1.57 in experiment [8]. The z-score in [7] is -0.48; in experiment [9], 0.419 (inactive).
With `CCOC(=O)[C@H](CC(C)C)NC(=O)CCC1CC(OC(=O)NCc2ccc3c(c2)OCO3)CC2(CCCC(COC(=O)NCc3ccccc3)O2)O1` (stereo not given in full), the composite z-score was determined as 0.333 in experiment [1]; 0.946 in [2]; 0.0786 in experiment [3]; 0.926 in [4]; 0.659 in experiment [5]; 0.495 in [6]. The composite z-score came out at 1.03 in the experiment with Lefty1 and 0.786 in [8]. For the same compound, the z-score in experiment [7] is -0.0369; in experiment [9] it was 0.976 (inactive).
As to `COc1cccc([C@H](O)Cn2cc(-c3ccc(CON=C(C)C)cc3)nn2)c1`, the composite z-score in experiment [1] is 0.0043; in experiment [2], -1.15; in experiment [3], -0.351; in experiment [4], -1.01; in experiment [5] it was -0.46; in experiment [6], -0.153. Also, the composite z-score in the experiment on Lefty1 is -0.324; in experiment [8], -0.3. Further, the z-score in [7] is -0.442; in experiment [9], 0.278 (inactive).
For `CC(C)=NOC[C@@H](O)[C@H]1O[C@@H]2OC(C)(C)O[C@@H]2[C@H]1O`, the composite z-score in experiment [1] was -0.0333; in experiment [2], 0.491; in [3], 0.17; in experiment [4] it was 0.0104; in [5], 0.464; in experiment [6] it was 0.57. Also, the composite z-score came out at 0.507 in the experiment with Lefty1 and 0.0212 in experiment [8]. The z-score in [7] is 0.225; in experiment [9], -0.394 (inactive).
